An excerpt weighted towards active compounds, which were near 17% of everything screened.
DT40 TDP1 no CPT = qHTS for Inhibitors of human tyrosyl-DNA phosphodiesterase 1 (TDP1): qHTS in cells in absence of CPT; DT40 Tdp1-/- hTDP1 cells, no CPT, ATP luminescence, 48 h; Potency, µM (titrated, usually from 46.2 µM), inactives show at the highest dose activity change, negative = growth inhibition, usual class: inhibitors; hit rate 15% among 420,000; AID 686978, 2013; also: potency is read from the fitted curve at half-maximal effect; % is scaled to controls: 0 for no effect and ±100 for the full control effect; nearly all actives have a fitted effect of over 55% in size
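Seeded 400 DT40-hTDP1 cells/well (vehicle DMSO, no 20 nM CPT); pinned compounds; ≥48 hr at 37 °C; CellTiter-Glo luminescence as viability measure.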
TGFb SMAD3 inh = TGF-b pathway inhibition; hit rate 1.2% among 410,000; AID 588855; Potency, µM (top dose mostly 46.1 µM), for inactives: at the top dose activity, negative = inhibition, actives largely listed as inhibitors; HepG2 CAGA-GFP TGF-b/SMAD3 reporter, GFP fluorescence, 18 h; TGF-beta stimulated, 500 pg/mL final; also: potency is read from the fitted curve at half-maximal effect; % is scaled to controls: 0 for no effect and ±100 for the full control effect; nearly all actives have a fitted effect of over 65% in size
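TGF-beta reporter screen: HEPG2 CAGA-GFP, 1% FBS, 500 pg/mL TGF-beta final, 18 h; per-cell GFP summed per well; curves fitted and categorized by class.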
S2 tox = reduces viability in counter-screen for ATXN expression inhibitors; S2 cells (HEK-293 line with an ATXN2-luciferase reporter) viability, CellTiter-Fluor protease fluorescence, 24 h; Potency, µM (titrated, usually from 56.7 µM), usual class: cytotoxic; hit rate 0.49% among 400,000; AID 651635; also: potency is read from the fitted curve at half-maximal effect; nearly all actives have a fitted effect of over 40% in size
ATXN2 expr inh = ATXN2 expression inhibition | HEK-293 ATXN2-luciferase reporter, luminescence, 24 h | Potency, µM (top dose mostly 57 µM), inactives show top-dose activity change, negative = inhibition, most hits filed as inhibitors | hit rate 0.72% among 360,000 | AID 1745845; also: potency is read from the fitted curve at half-maximal effect; % is scaled to controls: 0 for no effect and ±100 for the full control effect; nearly all actives have a fitted effect of over 55% in size
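ATXN2-luciferase reporter cells (luciferase flanked by upstream and downstream ATXN2 gene portions) were treated 24 h at 37 °C with compounds at up to 57 uM. SteadyGlo luminescence gave expression; GF-AFC fluorescence gave viability.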
DT40 TDP1 CPT = growth inhibition of DT40 Tdp1-/-;hTDP1 cells with camptothecin (screen for TDP1 inhibitors); chicken DT40 Tdp1-/-;hTDP1 cells + 20 nM CPT, ATP luminescence, 48 h; Potency, µM (doses to about 46.2 µM), for the others: top-dose activity change, negative = growth inhibition, usual class: inhibitors; hit rate 12% among 420,000; AID 686979; also: potency is read from the fitted curve at half-maximal effect; % is scaled to controls: 0 for no effect and ±100 for the full control effect; nearly all actives have a fitted effect of over 55% in size
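Cell growth measured by CellTiter-Glo luminescence after a minimum 48 h, 37 C compound exposure with 20 nM CPT in Tdp1-knockout DT40 cells stably expressing hTDP1, seeded 400/well; qHTS titration format.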
HepG2 tox = HepG2 cytotoxicity, counter-screen for TGF-b inhibitors. AID 588856. hit rate 0.76% among 410,000. HepG2 CAGA-GFP viability, ATP luminescence, 18 h. Potency, µM (series often up to 46.1 µM), inactives show top-dose activity change, negative = cytotoxicity, most hits filed as cytotoxic; also: potency is read from the fitted curve at half-maximal effect
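CellTiter-Glo luminescence gave cytotoxicity after 18 hours at 37 degrees C. The cells were HepG2 CAGA-GFP in 1% FBS DMEM, stimulated with 500 pg/mL TGF-beta after compound addition. %Activity was normalised to no-cell wells (complete cell-killing) and DMSO (no toxicity), and curves were fitted and classified.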
SKNSH spheroid = reduced viability of SK-N-SH 3D spheroids, orthogonal test; Potency, µM (top dose mostly 30.7 µM), most hits filed as inhibitors; SK-N-SH 3D spheroid viability, PI/Hoechst imaging, 72 h; hit rate 70% among 65; shares compounds with ATXN2 expr inh
SJGBM2 3D viab = lowers viability of SJ-GBM2 3D spheroids; shares compounds with ATXN2 expr inh; SJ-GBM2 3D spheroid viability, PI/Hoechst imaging, 72 h; Potency, µM (titrated, usually from 30.7 µM), usual class: inhibitors; hit rate 80% among 65
Daoy 3D tox = reduced viability of Daoy 3D spheroids, orthogonal test | shares compounds with ATXN2 expr inh | Daoy 3D spheroid viability, PI/Hoechst imaging, 72 h | Potency, µM (doses to about 30.7 µM), most hits filed as inhibitors | hit rate 50% among 65 | AID 1347137
TC32 3D casp = TC32 spheroid caspase-3/7 activation, orthogonal screen; shares compounds with ATXN2 expr inh; TC32 3D spheroids, caspase-3/7 fluorescence imaging, 24 h; Potency, µM (series often up to 30.7 µM), usual class: inhibitors; hit rate 30% among 65
TC32 spheroid = reduced viability of TC32 3D spheroids, orthogonal test; shares compounds with ATXN2 expr inh; TC32 3D spheroid viability, PI/Hoechst imaging, 72 h; Potency, µM (titrated, usually from 30.7 µM), actives largely listed as inhibitors; hit rate 60% among 65; AID 1347139
MG63 3D tox = reduced viability of MG-63 (6-TG R) 3D spheroids, orthogonal test. MG-63 (6-TG R) 3D spheroid viability, PI/Hoechst imaging, 72 h. hit rate 50% among 65. Potency, µM (doses to about 30.7 µM), usual class: inhibitors. shares compounds with ATXN2 expr inh. AID 1347140
RD spheroid = reduced viability of RD 3D spheroids, orthogonal test. hit rate 50% among 65. AID 1347141. RD rhabdomyosarcoma 3D spheroid viability, PI/Hoechst imaging, 72 h. shares compounds with ATXN2 expr inh. Potency, µM (titrated, usually from 30.7 µM), most hits filed as inhibitors
Starred values were filed as active, the others as inactive; i = inactive; ? = inconclusive; · = no result shown. Calls follow the shape of the dose curve; as a rule, active = well fitted curve in the direction sought with a large enough effect; inconclusive = small, poorly fitted or top-dose-only effect, or another doubt; inactive = no such curve, though single readings can be large; an effect the other way counts as inactive or inconclusive.

SMILES | DT40 TDP1 no CPT | TGFb SMAD3 inh | S2 tox | ATXN2 expr inh | DT40 TDP1 CPT | HepG2 tox | SKNSH spheroid | SJGBM2 3D viab | Daoy 3D tox | TC32 3D casp | TC32 spheroid | MG63 3D tox | RD spheroid
Cc1nn2c(-c3ccncc3)ccnc2c1Br | -11.1% | 0.3% | i | 5.3% | -20.2% | -0.9% | · | · | · | · | · | · | ·
Nc1nc(Cl)nc2c1ncn2[C@@H]1O[C@H](CO)[C@@H](O)[C@@H]1F | 0.0021µM* | · | ? | 1µM* | 0.0021µM* | · | i | 0.0228µM* | ? | i | 5.11µM* | 0.162µM* | ?
COc1ccc(CNC(=O)c2ccc(-n3cncn3)c3ccoc23)cc1OC | ? | 15.3% | i | 12.9% | -0.3% | 10.2% | · | · | · | · | · | · | ·
COc1cc([C@@H]2c3cc4c(cc3[C@@H](O[C@@H]3O[C@@H]5CO[C@@H](C)O[C@@H]5[C@H](O)[C@@H]3O)[C@H]3COC(=O)[C@H]23)OCO4)cc(OC)c1O | · | · | · | 0.769µM* | · | · | 0.574µM* | 0.256µM* | 0.456µM* | ? | 0.256µM* | ? | ?
COc1ccc(S(=O)(=O)Nc2cccnc2Nc2ccc(O)cc2)cc1 | · | · | · | -14.9% | · | · | 0.323µM* | 0.228µM* | ? | 1.02µM* | 0.574µM* | ? | 0.456µM*
CC(C)Cc1ccc(C(C)C(=O)O)cc1 (centres undefined) | 6.6% | -13.2% | i | 4.9% | 2.5% | -23.9% | ? | 11.4µM* | ? | i | i | i | i
COc1ccc(-c2nc(N3CCOCC3)c3sc(CN(C)c4ncc(C(=O)NO)cn4)cc3n2)cn1 | · | · | · | 13.4% | · | · | 5.11µM* | 11.4µM* | 5.11µM* | i | i | ? | i
COc1ccc(-c2ccc3ncc4c(c3c2)n(-c2ccc(N3CCNCC3)c(C(F)(F)F)c2)c(=O)n4C)cn1 | · | · | · | 7.69µM* | · | · | 0.25µM* | 0.0314µM* | 0.0056µM* | 0.498µM* | 0.125µM* | 0.0056µM* | 0.158µM*
CC(C)(C)NC(=O)c1oc2ccccc2c1NC(=O)c1ccc(F)cc1 | ? | 1.6% | i | 5.7% | ? | 3.1% | · | · | · | · | · | · | ·
